# From the supplement of paper PMC8728848
# The full list was thinned out, with the strongest signals kept by preference.
# B1: Epa3to2 (Candida glabrata) (protein)
# chain: MGSSHHHHHHSSGLVPRGSHMKRELSSQNPFGYPIGCSPQDVAIIPGLTMELYSYPIVSGTPPNCYDASYVDPEYPRTGYLKRKMVGKSTGVTGNLNYKYSVEKACMVKYGNLPAGYNYNEPLTVSNFTMILYGYFKAQTTGLHTFFVNADDLLYINFGAGNAFDCCKREDSKTKLGEYVAYDIWHVDSSKNKVSLFLEKDLYYPIRMFFNNRDNNSSLDLSFSVNGATDQISDFSGYLYSVPDQPDTCPAHIGYDTTCR
# What was measured:
# Experiment in all cases: glycan array binding signal (z-score within array); higher = stronger binding
# Settings in all cases: glycan notation: IUPAC condensed, linker removed
# [1] = target: Fuc(a1-2)Gal(b1-3)GalNAc(b1-3)Gal
# How it was run: (§1)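 The binding signal is a Z-score computed within each array. Data were drawn from 3228 arrays in the Consortium for Functional Glycomics database, restricted to those with a known protein sequence. Scores were averaged over arrays of the same protein sequence at different concentrations or buffers, and over linkers, and negative values can be taken as non-binding.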
# [2] = target: Fuc(a1-2)Gal(b1-3)GlcNAc(b1-3)[Gal(b1-4)GlcNAc(b1-6)]Gal(b1-4)Glc
# How it was run: as §1
# [3] = target: Fuc(a1-2)Gal(b1-4)GlcNAc6S
# How it was run: as §1
# [4] = target: Fuc(a1-2)Gal(b1-4)[Fuc(a1-3)]GlcNAc(b1-2)Man(a1-3)[Fuc(a1-2)Gal(b1-4)[Fuc(a1-3)]GlcNAc(b1-2)Man(a1-6)]Man(b1-4)GlcNAc(b1-4)[Fuc(a1-6)]GlcNAc
# How it was run: as §1
# [5] = target: Fuc(a1-2)Gal6S(b1-3)GlcNAc6S
# How it was run: as §1
# [6] = target: Fuc(a1-2)[Gal(a1-3)]Gal(b1-3)GlcNAc
# How it was run: as §1
# [7] = target: Fuc(a1-2)[Gal(a1-3)]Gal(b1-4)GlcNAc
# How it was run: as §1
# [8] = target: Fuc(a1-2)[Gal(a1-3)]Gal(b1-4)GlcNAc(b1-6)GalNAc
# How it was run: as §1
# [9] = target: Fuc(a1-3)[Gal(b1-4)]Glc6S
# How it was run: as §1
# [10] = target: Fuc(a1-3)[Gal(b1-4)]GlcNAc(b1-6)GalNAc
# How it was run: as §1
# [11] = target: Fuc(a1-3)[Gal3S(b1-4)]Glc
# How it was run: as §1
# [12] = target: Gal(a1-3)Gal(b1-4)GlcNAc(b1-2)Man
# How it was run: as §1
# Gal(b1-3)GlcNAc = target: Gal(b1-3)GlcNAc
# How it was run: as §1
# [13] = target: Gal(b1-3)GlcNAc(a1-3)Gal(b1-4)GlcNAc
# How it was run: as §1
# [14] = target: Gal(b1-3)GlcNAc(b1-2)[Gal(b1-3)GlcNAc(b1-6)]Man(a1-6)[Gal(b1-3)GlcNAc(b1-2)Man(a1-3)]Man(b1-4)GlcNAc(b1-4)GlcNAc
# How it was run: as §1
# [15] = target: Gal(b1-3)GlcNAc(b1-3)Gal(b1-4)GlcNAc(b1-2)[Gal(b1-3)GlcNAc(b1-3)Gal(b1-4)GlcNAc(b1-6)]Man(a1-6)[Gal(b1-3)GlcNAc(b1-3)Gal(b1-4)GlcNAc(b1-2)Man(a1-3)]Man(b1-4)GlcNAc(b1-4)[Fuc(a1-6)]GlcNAc
# How it was run: as §1
# [16] = target: Gal(b1-3)[Fuc(a1-4)]GlcNAc(b1-2)Man
# How it was run: as §1
# [17] = target: Gal(b1-3)[Fuc(a1-4)]GlcNAc(b1-3)Gal(b1-3)[Fuc(a1-4)]GlcNAc
# How it was run: as §1
# [18] = target: Gal(b1-4)GlcNAc(b1-2)Man(a1-3)[Man(a1-6)]Man(b1-4)GlcNAc(b1-4)GlcNAc
# How it was run: as §1
# [19] = target: Gal3S(b1-4)[Fuc(a1-3)]Glc6S
# How it was run: as §1
# Gal3S4S(b1-4)GlcNAc = target: Gal3S4S(b1-4)GlcNAc
# How it was run: as §1
# Gal3S6S(b1-4)GlcNAc = target: Gal3S6S(b1-4)GlcNAc
# How it was run: as §1
# Gal6S(b1-3)GlcNAc = target: Gal6S(b1-3)GlcNAc
# How it was run: as §1
# Gal6S(b1-3)GlcNAc6S = target: Gal6S(b1-3)GlcNAc6S
# How it was run: as §1
# Gal6S(b1-4)GlcNAc6S = target: Gal6S(b1-4)GlcNAc6S
# How it was run: as §1
# GalNAc(a1-3)Gal = target: GalNAc(a1-3)Gal
# How it was run: as §1
# [20] = target: GalNAc(b1-3)Gal(a1-6)Gal(b1-4)Glc
# How it was run: as §1
# [21] = target: GlcNAc(a1-3)Gal(b1-4)GlcNAc
# How it was run: as §1
# [22] = target: GlcNAc(a1-4)Gal(b1-3)GlcNAc
# How it was run: as §1
# [23] = target: GlcNAc(a1-4)Gal(b1-4)GlcNAc(b1-3)Gal(b1-4)[Fuc(a1-3)]GlcNAc(b1-3)Gal(b1-4)[Fuc(a1-3)]GlcNAc
# How it was run: as §1
# [24] = target: GlcNAc(b1-2)Gal(b1-3)GalNAc
# How it was run: as §1
# [25] = target: Man(a1-3)[Man(a1-6)]Man(a1-6)[Man(a1-2)Man(a1-3)]Man(b1-4)GlcNAc(b1-4)GlcNAc
# How it was run: as §1
# [26] = target: Man(a1-3)[Man(a1-6)]Man(a1-6)[Man(a1-3)]Man
# How it was run: as §1
# [27] = target: Neu5Ac(a2-3)Gal(b1-3)GlcNAc(b1-2)Man(a1-3)[Neu5Ac(a2-3)Gal(b1-3)GlcNAc(b1-2)Man(a1-6)]Man(b1-4)GlcNAc(b1-4)GlcNAc
# How it was run: as §1
# Neu5Ac(a2-3)Gal(b1-4)Glc = target: Neu5Ac(a2-3)Gal(b1-4)Glc
# How it was run: as §1
# [28] = target: Neu5Ac(a2-3)Gal(b1-4)GlcNAc(b1-2)Man
# How it was run: as §1
# [29] = target: Neu5Ac(a2-3)Gal(b1-4)GlcNAc(b1-2)[Neu5Ac(a2-3)Gal(b1-4)GlcNAc(b1-4)]Man(a1-3)[GlcNAc(b1-4)][Neu5Ac(a2-3)Gal(b1-4)GlcNAc(b1-2)[Neu5Ac(a2-3)Gal(b1-4)GlcNAc(b1-6)]Man(a1-6)]Man(b1-4)GlcNAc(b1-4)GlcNAc
# How it was run: as §1
# [30] = target: Neu5Ac(a2-3)Gal(b1-4)GlcNAc(b1-2)[Neu5Ac(a2-3)Gal(b1-4)GlcNAc(b1-4)]Man(a1-3)[GlcNAc(b1-4)][Neu5Ac(a2-3)Gal(b1-4)GlcNAc(b1-4)Man(a1-6)]Man(b1-4)GlcNAc(b1-4)GlcNAc
# How it was run: as §1
# [31] = target: Neu5Ac(a2-3)Gal(b1-4)[Fuc(a1-3)]GlcNAc(b1-2)Man
# How it was run: as §1
# [32] = target: Neu5Ac(a2-3)[Neu5Ac(a2-6)]GalNAc
# How it was run: as §1
# [33] = target: Neu5Ac(a2-6)Gal(b1-4)GlcNAc(b1-2)Man(a1-3)Man(b1-4)GlcNAc(b1-4)GlcNAc
# How it was run: as §1
# [34] = target: Neu5Ac(a2-6)GalNAc(b1-4)GlcNAc
# How it was run: as §1
# Neu5Ac(a2-8)Neu5Ac = target: Neu5Ac(a2-8)Neu5Ac
# How it was run: as §1
# [35] = target: Neu5Ac(a2-8)Neu5Ac(a2-3)Gal(b1-4)GlcNAc
# How it was run: as §1
# [36] = target: Neu5Ac(a2-8)Neu5Ac(a2-8)Neu5Ac(a2-3)[GalNAc(b1-4)]Gal(b1-4)Glc
# How it was run: as §1
# Neu5Gc(a2-3)Gal(b1-4)Glc = target: Neu5Gc(a2-3)Gal(b1-4)Glc
# How it was run: as §1
# [37] = target: Neu5Gc(a2-3)Gal(b1-4)GlcNAc(b1-3)Gal(b1-4)GlcNAc(b1-2)Man(a1-3)[Neu5Gc(a2-3)Gal(b1-4)GlcNAc(b1-3)Gal(b1-4)GlcNAc(b1-2)Man(a1-6)]Man(b1-4)GlcNAc(b1-4)GlcNAc
# How it was run: as §1
# Neu5Gc(a2-6)GalNAc = target: Neu5Gc(a2-6)GalNAc
# How it was run: as §1
binder,measurement,setting,value
B1,glycan array binding signal (z-score),[1],3.03
same,glycan array binding signal (z-score),[2],1.2
same,glycan array binding signal (z-score),[3],-0.709
same,glycan array binding signal (z-score),[4],2.47
same,glycan array binding signal (z-score),[5],2.11
same,glycan array binding signal (z-score),[6],-0.392
same,glycan array binding signal (z-score),[7],-0.27
same,glycan array binding signal (z-score),[8],-0.714
same,glycan array binding signal (z-score),[9],0.316
same,glycan array binding signal (z-score),[10],-1.35
same,glycan array binding signal (z-score),[11],0.878
same,glycan array binding signal (z-score),[12],-0.911
same,glycan array binding signal (z-score),Gal(b1-3)GlcNAc,-0.751
same,glycan array binding signal (z-score),[13],-0.807
same,glycan array binding signal (z-score),[14],0.52
same,glycan array binding signal (z-score),[15],0.293
same,glycan array binding signal (z-score),[16],0.761
same,glycan array binding signal (z-score),[17],-1.46
same,glycan array binding signal (z-score),[18],0.07
same,glycan array binding signal (z-score),[19],0.958
same,glycan array binding signal (z-score),Gal3S4S(b1-4)GlcNAc,-0.354
same,glycan array binding signal (z-score),Gal3S6S(b1-4)GlcNAc,2.42
same,glycan array binding signal (z-score),Gal6S(b1-3)GlcNAc,0.814
same,glycan array binding signal (z-score),Gal6S(b1-3)GlcNAc6S,3.65
same,glycan array binding signal (z-score),Gal6S(b1-4)GlcNAc6S,2.45
same,glycan array binding signal (z-score),GalNAc(a1-3)Gal,1.49
same,glycan array binding signal (z-score),[20],1.12
same,glycan array binding signal (z-score),[21],-1.07
same,glycan array binding signal (z-score),[22],-1.92
same,glycan array binding signal (z-score),[23],2.65
same,glycan array binding signal (z-score),[24],-1.16
same,glycan array binding signal (z-score),[25],3.92
same,glycan array binding signal (z-score),[26],0.52
same,glycan array binding signal (z-score),[27],-0.658
same,glycan array binding signal (z-score),Neu5Ac(a2-3)Gal(b1-4)Glc,7.38
same,glycan array binding signal (z-score),[28],2.24
same,glycan array binding signal (z-score),[29],1.37
same,glycan array binding signal (z-score),[30],-0.302
same,glycan array binding signal (z-score),[31],-0.793
same,glycan array binding signal (z-score),[32],-1.13
same,glycan array binding signal (z-score),[33],2.19
same,glycan array binding signal (z-score),[34],-0.698
same,glycan array binding signal (z-score),Neu5Ac(a2-8)Neu5Ac,1.01
same,glycan array binding signal (z-score),[35],0.968
same,glycan array binding signal (z-score),[36],0.534
same,glycan array binding signal (z-score),Neu5Gc(a2-3)Gal(b1-4)Glc,0.038
same,glycan array binding signal (z-score),[37],-0.277
same,glycan array binding signal (z-score),Neu5Gc(a2-6)GalNAc,2.12
